PubChem BioAssay (Tox21)
Records with an inconclusive call do not appear. Activity calls are given as the source filed them. Unless noted, calls follow the shape of the full dose curve.

System: not listed separately
Test: qHTS assay to identify small molecule agonists of the TGF-beta/Smad signaling pathway (AID 1346859; active = well fitted activation curve with a large enough effect in the signal ratio in the repeat runs, not every such curve was filed as active; the % refers to the signal ratio)
Conditions: SBE-bla HEK293T, TGF-beta/Smad beta-lactamase reporter, 5 h; series mostly up to 76.8 µM; activation: at the top concentration
Procedure, shortened: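 Screening used HEK 293T SBE-bla cells at 4,000/well. Test agents: 5 hr, 37 C. Detection: FRET substrate, 2 hr RT, then excitation 405 nm with emissions at 460 and 530 nm.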
% is scaled to controls: 0 for no effect and ±100 for the full control effect.

Row | Compound | activation
1 | OCC1CC2CC1C1CCC(CO)C21 (stereo not given) | -5.35% (inactive)
2 | CC(=O)/C(C)=C/C1C(C)=CCCC1(C)C (stereo not given) | 0.353% (inactive)
3 | O=[N+]([O-])c1cc[n+]([O-])cc1 | 3.27% (inactive)
4 | CC(=O)N(CC(=O)N(C)C)c1ccccc1 | -0.302% [at 35.3 µM] (inactive)
5 | COC(=O)C(C)=O | 1.54% (inactive)
6 | Nc1ccc(C(=O)N2CC3CC(CN(Cc4ccccc4)C3)C2)cc1 | -0.64% [at 35.3 µM] (inactive)
7 | CC(C)NCC(O)COc1ccc(CC(N)=O)cc1 (stereo not given) | 0.0086% (inactive)
8 | CCC(C)N(C)C(=O)c1cc2ccccc2c(-c2ccccc2Cl)n1 (stereo not given) | -6.78% [at 35.3 µM] (inactive)
9 | CCN(CC)CCOc1ccc2c(c1)C(=O)c1cc(OCCN(CC)CC)ccc1-2 | 4.16% [at 35.3 µM] (inactive)
10 | O=c1[nH]cnc2ccccc12 | 5.21% (inactive)
11 | c1ccc(OCc2ccc(CCCN3CCOCC3)cc2)cc1 | 0.0545% [at 35.3 µM] (inactive)
12 | CCOC(=O)C1=C(C)NC(C)=C(C(=O)OC)C1c1cccc([N+](=O)[O-])c1 (stereo not given) | -1.52% [at 35.3 µM] (inactive)
13 | Oc1ccc(C(O)CNCCCCCCNCC(O)c2ccc(O)c(O)c2)cc1O (stereo not given) | 0.522% [at 35.3 µM] (inactive)
14 | CC[C@@H]1C[C@H](N(Cc2cc(C(F)(F)F)cc(C(F)(F)F)c2)C(C)=O)c2cc(C(F)(F)F)ccc2N1C(=O)OC(C)C | 9.42% (inactive)
15 | CCCCCOC(=O)c1ccc(O)cc1 | -4.29% (inactive)
16 | O=C(CCN1CCN2CCCC2C1)N1c2ccccc2Sc2ccc(Cl)cc21 (stereo not given) | -2.07% [at 15.8 µM] (inactive)
17 | CC1(C)CCC(C)(C)c2cc(NC(=O)c3ccc(C(=O)O)cc3)ccc21 | -1.6% [at 35.3 µM] (inactive)
18 | O=C(/C=C/c1ccc(O)c(O)c1)O[C@@H]1C[C@](O)(C(=O)O)C[C@@H](O)[C@H]1O | 1.95% (inactive)
19 | CCOc1nc2cccc(C(=O)O)c2n1Cc1ccc(-c2ccccc2-c2nn[nH]n2)cc1 | -3.05% [at 35.3 µM] (inactive)
20 | CCOc1ccc2[nH]cc(C(=O)NCc3ccccc3)c(=O)c2n1 | -1.41% (inactive)
21 | CCCCc1cc2ccccc2c(OCCN(C)C)n1 | -3.67% [at 35.3 µM] (inactive)
22 | CCCCC(CC)COCCCN (stereo not given) | -0.897% (inactive)
23 | Oc1ccc2c(c1)OCO2 | 3.32% (inactive)
24 | NC(N)=NN=C(/C=C/c1ccc([N+](=O)[O-])o1)/C=C/c1ccc([N+](=O)[O-])o1 | 13.4% [at 35.3 µM] (inactive)
25 | CCCCCCCCCCCCC(=O)O | -7.82% (inactive)
26 | CCCCC(CC)(CO)CO | -2.4% (inactive)
27 | SC1CCCC1 | 3.25% (inactive)
28 | Cc1cc(O)ccc1N | 2.55% (inactive)
29 | Cc1ccc(C(=O)C(C)CN2CCCCC2)cc1 (stereo not given) | -1% [at 35.3 µM] (inactive)

Molecular target: Thyrotropin-releasing hormone receptor (Homo sapiens) (UniProt P34981)
Test: qHTS assay to identify small molecule antagonists of the thyrotropin-releasing hormone receptor (TRHR) signaling pathway (AID 1346877; active = well fitted inhibition curve with a large enough effect in the repeat runs, not every such curve was filed as active)
Conditions: TRHR-HEK293, TRH-induced calcium fluorescence, antagonist mode; series mostly up to 51.3 µM; activity, negative = inhibition: at the top concentration
Procedure, shortened: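 TRHR-expressing HEK293 cells loaded with calcium dye for 2 h at 37 C; compounds pre-incubated 5 min at room temperature before TRH challenge at 1 nM final. Intracellular calcium fluorescence read kinetically for 3 min; 15 concentrations in triplicate.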

Thyrotropin-releasing hormone receptor (Homo sapiens), sequence (P34981 whole entry, looked up): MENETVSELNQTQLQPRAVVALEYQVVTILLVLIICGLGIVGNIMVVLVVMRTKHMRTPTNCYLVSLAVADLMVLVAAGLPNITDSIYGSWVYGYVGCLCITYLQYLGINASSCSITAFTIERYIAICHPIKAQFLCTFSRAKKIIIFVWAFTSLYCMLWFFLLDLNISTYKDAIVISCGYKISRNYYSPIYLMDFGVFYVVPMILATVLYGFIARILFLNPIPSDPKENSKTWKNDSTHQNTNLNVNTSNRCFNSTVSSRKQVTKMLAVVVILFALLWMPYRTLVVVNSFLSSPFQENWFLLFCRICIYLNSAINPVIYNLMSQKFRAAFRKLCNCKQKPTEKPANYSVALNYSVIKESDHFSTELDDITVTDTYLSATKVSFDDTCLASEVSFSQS

Row | Compound | activity, negative = inhibition
30 | CC(=O)/C(C)=C/C1C(C)=CCCC1(C)C (stereo not given) | 3.47% (inactive)
31 | O=[N+]([O-])c1cc[n+]([O-])cc1 | 1.24% (inactive)
32 | COC(=O)C(C)=O | -3.47% (inactive)
33 | Nc1ccc(C(=O)N2CC3CC(CN(Cc4ccccc4)C3)C2)cc1 | -5.06% [at 23.6 µM] (inactive)
34 | CC(=O)O[C@@H]1C(=O)O[C@@H]2[C@H]1OC(=O)[C@@H]2OC(C)=O | -1.15% [at 23.6 µM] (inactive)
35 | CCC(C)N(C)C(=O)c1cc2ccccc2c(-c2ccccc2Cl)n1 (stereo not given) | -13% [at 23.6 µM] (inactive)
36 | CCN(CC)CCOc1ccc2c(c1)C(=O)c1cc(OCCN(CC)CC)ccc1-2 | -5.74% [at 23.6 µM] (inactive)
37 | C=CC(=O)OCC(C)OCC(C)OCC(C)OC(=O)C=C (stereo not given) | -10.9% (inactive)
38 | c1ccc(OCc2ccc(CCCN3CCOCC3)cc2)cc1 | 3.94% [at 23.6 µM] (inactive)
39 | CCOC(=O)C1=C(C)NC(C)=C(C(=O)OC)C1c1cccc([N+](=O)[O-])c1 (stereo not given) | 2.18% [at 23.6 µM] (inactive)
40 | Oc1ccc(C(O)CNCCCCCCNCC(O)c2ccc(O)c(O)c2)cc1O (stereo not given) | 4.48% [at 23.6 µM] (inactive)
41 | CC[C@@H]1C[C@H](N(Cc2cc(C(F)(F)F)cc(C(F)(F)F)c2)C(C)=O)c2cc(C(F)(F)F)ccc2N1C(=O)OC(C)C | -0.0557% (inactive)
42 | CN(C(=O)CCCOc1ccc2[nH]c(=O)ccc2c1)C1CCCCC1 | 9.87% [at 23.6 µM] (inactive)
43 | C[C@H](CCC(=O)O)[C@H]1CC[C@H]2[C@@H]3[C@H](O)C[C@@H]4C[C@H](O)CC[C@]4(C)[C@H]3CC[C@]12C | -5.83% (inactive)
44 | O=C(/C=C/c1ccc(O)c(O)c1)O[C@@H]1C[C@](O)(C(=O)O)C[C@@H](O)[C@H]1O | -0.104% (inactive)
45 | CCc1nn(C2CCCCC2)c2cc(C3(C#N)CCC(C(=O)O)CC3)ccc12 (stereo not given) | 8.88% (inactive)
46 | CCCCc1cc2ccccc2c(OCCN(C)C)n1 | 12% [at 23.6 µM] (inactive)
47 | CCCCC(CC)COCCCN (stereo not given) | -1.5% (inactive)
48 | CCCCCCCCCCCCC(=O)O | -1.6% (inactive)
49 | CCCCC(CC)(CO)CO | 2.1% (inactive)
50 | Cc1cc(O)ccc1N | 1.11% (inactive)
51 | Cc1ccc(C(=O)C(C)CN2CCCCC2)cc1 (stereo not given) | 7.24% [at 23.6 µM] (inactive)

Molecular target: Thyrotropin-releasing hormone receptor (Homo sapiens) (UniProt P34981)
Test: qHTS assay to identify small molecule agonists of the thyrotropin-releasing hormone receptor (TRHR) signaling pathway (AID 1346891)
Conditions: TRHR-HEK293 calcium fluorescence, agonist mode; series mostly up to 57.6 µM; activation: at the top concentration
Procedure, shortened: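 Readout was intracellular calcium fluorescence in TRHR-Hek293 cells. Cells were incubated 18 h, dye-loaded 2 h at 37 °C, and treated with compound in agonist mode.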

Row | Compound | activation
52 | CC(=O)/C(C)=C/C1C(C)=CCCC1(C)C (stereo not given) | -0.914% (inactive)
53 | O=[N+]([O-])c1cc[n+]([O-])cc1 | 0.111% (inactive)
54 | CC(=O)N(CC(=O)N(C)C)c1ccccc1 | 0.112% [at 26.5 µM] (inactive)
55 | COC(=O)C(C)=O | -0.191% (inactive)
56 | Nc1ccc(C(=O)N2CC3CC(CN(Cc4ccccc4)C3)C2)cc1 | -0.204% [at 26.5 µM] (inactive)
57 | CC(=O)O[C@@H]1C(=O)O[C@@H]2[C@H]1OC(=O)[C@@H]2OC(C)=O | -0.0315% [at 26.5 µM] (inactive)
58 | CC(C)NCC(O)COc1ccc(CC(N)=O)cc1 (stereo not given) | -1.1% (inactive)
59 | CCC(C)N(C)C(=O)c1cc2ccccc2c(-c2ccccc2Cl)n1 (stereo not given) | 0.187% [at 26.5 µM] (inactive)
60 | CCN(CC)CCOc1ccc2c(c1)C(=O)c1cc(OCCN(CC)CC)ccc1-2 | 0.267% [at 26.5 µM] (inactive)
61 | C=CC(=O)OCC(C)OCC(C)OCC(C)OC(=O)C=C (stereo not given) | -0.466% (inactive)
62 | c1ccc(OCc2ccc(CCCN3CCOCC3)cc2)cc1 | 0.729% [at 26.5 µM] (inactive)
63 | CCOC(=O)C1=C(C)NC(C)=C(C(=O)OC)C1c1cccc([N+](=O)[O-])c1 (stereo not given) | -0.0544% [at 26.5 µM] (inactive)
64 | CC(C)(C)c1cc(O)c(C(C)(C)C)cc1O | 24.3% (inactive)
65 | Oc1ccc(C(O)CNCCCCCCNCC(O)c2ccc(O)c(O)c2)cc1O (stereo not given) | 10.4% [at 26.5 µM] (inactive)
66 | CC[C@@H]1C[C@H](N(Cc2cc(C(F)(F)F)cc(C(F)(F)F)c2)C(C)=O)c2cc(C(F)(F)F)ccc2N1C(=O)OC(C)C | -0.372% (inactive)
67 | CN(C(=O)CCCOc1ccc2[nH]c(=O)ccc2c1)C1CCCCC1 | 0.79% [at 26.5 µM] (inactive)
68 | CC(CN)CCCN (stereo not given) | 0.133% (inactive)
69 | C[C@H](CCC(=O)O)[C@H]1CC[C@H]2[C@@H]3[C@H](O)C[C@@H]4C[C@H](O)CC[C@]4(C)[C@H]3CC[C@]12C | 3.62% (inactive)
70 | CC(C)c1ccc2c(C(C)C)cc(C(C)C)c(S(=O)(=O)O)c2c1 | 3.55% (inactive)
71 | O=C(/C=C/c1ccc(O)c(O)c1)O[C@@H]1C[C@](O)(C(=O)O)C[C@@H](O)[C@H]1O | -0.392% (inactive)
72 | CCc1nn(C2CCCCC2)c2cc(C3(C#N)CCC(C(=O)O)CC3)ccc12 (stereo not given) | -1.36% (inactive)
73 | CCOc1ccc2[nH]cc(C(=O)NCc3ccccc3)c(=O)c2n1 | 0.544% (inactive)
74 | CCCCc1cc2ccccc2c(OCCN(C)C)n1 | 25.9% [at 26.5 µM] (inactive)
75 | CCCCC(CC)COCCCN (stereo not given) | 8.2% (inactive)
76 | NC(N)=NN=C(/C=C/c1ccc([N+](=O)[O-])o1)/C=C/c1ccc([N+](=O)[O-])o1 | -0.404% [at 26.5 µM] (inactive)
77 | CCCCCCCCCCCCC(=O)O | 0.118% (inactive)
78 | CCCCC(CC)(CO)CO | -0.161% (inactive)
79 | Cc1cc(O)ccc1N | 0.619% (inactive)
80 | Cc1ccc(C(=O)C(C)CN2CCCCC2)cc1 (stereo not given) | -1.1% [at 26.5 µM] (inactive)
